The source made the active and inactive calls.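 How the source made its calls, unless noted: active means normalized viability below 100% at a tested concentration; inactive means the rest.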
Assays:
[1] = sensitizers of A549 cells to miR-34 induction, primary screen, imaging, A549 dox-inducible miR-34, nuclei and caspase counts (AID 1347080;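 active means compounds whose cell count with miR-34 switched on is under 0.7 times the count with it off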); settings: A549 miR-34 inducible, Hoechst nuclei count, 48 h
[2] = survival rescue of mitochondrial mutant cells in low glucose, primary screen, MELAS cybrids, Rieske KO mouse fibroblasts, CellTiter-Glo (AID 1508586;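 active means mean z-score across replicates of 1.96 or higher in either the MELAS or the Rieske mutant cell line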;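 further: z relative to plate mean and SD of compound and empty wells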)
[3] = ovarian cancer cell viability with rucaparib, profiling panel, oncology-focused library, rucaparib conditional (AID 1508598); settings: patient-derived ovarian cancer cells, CellTiter-Glo viability, 144 h, stronger effect = lower value
[4] = stronger effect = lower value, cell number ratio, induced over uninduced
[5] = measured here: relative caspase fold change +Dox/-Dox
[6] = measured here: total cells with miR-34 induction, stronger effect = lower value
[7] = measured here: total cells without miR-34 induction
[8] = MELAS cybrid survival, CellTiter-Glo 48 h, stronger effect = higher value
[9] = Rieske KO mouse fibroblast survival, CellTiter-Glo 72 h
[10] = at 0.000305 µM, OCI-C5x cells, with rucaparib 10 µM, 100% = cells with rucaparib alone
[11] = at 0.000305 µM, OCI-C5x cells, without rucaparib
[12] = at 0.000305 µM, OCI-P5x cells, with rucaparib 20 µM, 100% = cells with rucaparib alone
[13] = at 0.000305 µM, OCI-P5x cells, without rucaparib
[14] = at 0.00122 µM, OCI-C5x cells, with rucaparib 10 µM, 100% = cells with rucaparib alone
[15] = at 0.00122 µM, OCI-C5x cells, without rucaparib
[16] = at 0.00122 µM, OCI-P5x cells, with rucaparib 20 µM, 100% = cells with rucaparib alone
[17] = at 0.00122 µM, OCI-P5x cells, without rucaparib
[18] = at 0.00488 µM, OCI-C5x cells, with rucaparib 10 µM, 100% = cells with rucaparib alone
[19] = at 0.00488 µM, OCI-C5x cells, without rucaparib
[20] = at 0.00488 µM, OCI-P5x cells, with rucaparib 20 µM, 100% = cells with rucaparib alone
[21] = at 0.00488 µM, OCI-P5x cells, without rucaparib
[22] = at 0.0195 µM, OCI-C5x cells, with rucaparib 10 µM, 100% = cells with rucaparib alone
[23] = at 0.0195 µM, OCI-C5x cells, without rucaparib
[24] = at 0.0195 µM, OCI-P5x cells, with rucaparib 20 µM, 100% = cells with rucaparib alone
[25] = at 0.0195 µM, OCI-P5x cells, without rucaparib
[26] = at 0.0781 µM, OCI-C5x cells, with rucaparib 10 µM, 100% = cells with rucaparib alone
[27] = at 0.0781 µM, OCI-C5x cells, without rucaparib
[28] = at 0.0781 µM, OCI-P5x cells, with rucaparib 20 µM, 100% = cells with rucaparib alone
[29] = at 0.0781 µM, OCI-P5x cells, without rucaparib
[30] = at 0.313 µM, OCI-C5x cells, with rucaparib 10 µM, 100% = cells with rucaparib alone
[31] = at 0.313 µM, OCI-C5x cells, without rucaparib
[32] = at 0.313 µM, OCI-P5x cells, with rucaparib 20 µM, 100% = cells with rucaparib alone
[33] = at 0.313 µM, OCI-P5x cells, without rucaparib
[34] = at 1.25 µM, OCI-C5x cells, with rucaparib 10 µM, 100% = cells with rucaparib alone
[35] = at 1.25 µM, OCI-C5x cells, without rucaparib
[36] = at 1.25 µM, OCI-P5x cells, with rucaparib 20 µM, 100% = cells with rucaparib alone
[37] = at 1.25 µM, OCI-P5x cells, without rucaparib
[38] = at 5 µM, OCI-C5x cells, with rucaparib 10 µM, 100% = cells with rucaparib alone
[39] = at 5 µM, OCI-C5x cells, without rucaparib
[40] = at 5 µM, OCI-P5x cells, with rucaparib 20 µM, 100% = cells with rucaparib alone
[41] = at 5 µM, OCI-P5x cells, without rucaparib

CCNC(=O)c1noc(-c2cc(Cl)c(O)cc2O)c1-c1ccc(OC)cc1
2390: cell count [1, 6]
-1.9: z-score [2, 9]
0.496: fold change [1, 5]
inactive: fold change [1, 4] 0.987 | viability [3, 10] 129% | viability [3, 11] 113% | viability [3, 12] 105% | viability [3, 14] 120% | viability [3, 15] 120% | viability [3, 16] 101% | viability [3, 17] 102% | viability [3, 18] 138% | viability [3, 19] 120% | viability [3, 20] 100% | viability [3, 21] 101% | viability [3, 22] 181% | viability [3, 23] 140%
2420: cell count [1, 7]
active: z-score [2, 8] 2.58 | viability [3, 13] 98% | viability [3, 24] 33.1% | viability [3, 25] 82.6% | viability [3, 26] 73.6% | viability [3, 27] 39.7% | viability [3, 28] 17.1% | viability [3, 29] 9.14% | viability [3, 30] 39% | viability [3, 31] 22.6% | viability [3, 32] 12% | viability [3, 33] 7.17% | viability [3, 34] 9.37% | viability [3, 35] 6.36% | viability [3, 36] 4.69% | viability [3, 37] 4.76% | viability [3, 38] 8.73% | viability [3, 39] 6.88% | viability [3, 40] 4.38% | viability [3, 41] 3.37%

CCOC(=O)c1cnc2ccc(-c3cncc(NS(=O)(=O)c4ccccc4)c3)cn12
active: viability [3, 11] 99.1% | viability [3, 13] 99.9% | viability [3, 17] 95.7% | viability [3, 21] 94.6% | viability [3, 25] 94.3% | viability [3, 26] 91.1% | viability [3, 27] 74.3% | viability [3, 28] 88.7% | viability [3, 29] 48.1% | viability [3, 30] 69.7% | viability [3, 31] 46.2% | viability [3, 32] 66.1% | viability [3, 33] 23.4% | viability [3, 34] 52.2% | viability [3, 35] 37% | viability [3, 36] 46.2% | viability [3, 37] 13.9% | viability [3, 38] 4.93% | viability [3, 39] 22.5% | viability [3, 40] 14.6% | viability [3, 41] 8.51%
1650: cell count [1, 6]
0.323: fold change [1, 5]
inactive: fold change [1, 4] 0.888 | z-score [2, 8] 0.296 | viability [3, 10] 115% | viability [3, 12] 102% | viability [3, 14] 121% | viability [3, 15] 102% | viability [3, 16] 101% | viability [3, 18] 129% | viability [3, 19] 105% | viability [3, 20] 107% | viability [3, 22] 122% | viability [3, 23] 112% | viability [3, 24] 102%
1860: cell count [1, 7]
0.8: z-score [2, 9]

O=C(COc1ccc(C(=O)c2ccccc2)cc1)NC1CCN(Cc2ccccc2)CC1
inactive: fold change [1, 4] 0.922 | z-score [2, 8] -0.391
6930: cell count [1, 6]
7520: cell count [1, 7]
-0.791: z-score [2, 9]
0.78: fold change [1, 5]

CN(C)CCSSCCNC(=O)C1CCN(C(=O)CSc2ccc(Cl)cc2)CC1
8530: cell count [1, 7]
7870: cell count [1, 6]
active: viability [3, 13] 95.4% | viability [3, 25] 100% | viability [3, 29] 95.1% | viability [3, 31] 91.9% | viability [3, 32] 98.4% | viability [3, 33] 89.4% | viability [3, 36] 93.2% | viability [3, 37] 90.1% | viability [3, 40] 88.3% | viability [3, 41] 87.3%
inactive: fold change [1, 4] 0.922 | z-score [2, 8] -0.0132 | viability [3, 10] 118% | viability [3, 11] 110% | viability [3, 12] 103% | viability [3, 14] 117% | viability [3, 15] 112% | viability [3, 16] 102% | viability [3, 17] 101% | viability [3, 18] 126% | viability [3, 19] 112% | viability [3, 20] 109% | viability [3, 21] 103% | viability [3, 22] 122% | viability [3, 23] 105% | viability [3, 24] 106% | viability [3, 26] 129% | viability [3, 27] 112% | viability [3, 28] 103% | viability [3, 30] 124% | viability [3, 34] 120% | viability [3, 35] 112% | viability [3, 38] 137% | viability [3, 39] 140%
0.314: fold change [1, 5]
1: z-score [2, 9]

COc1cc2c(cc1Cc1cccc(Cl)c1F)c(=O)c(C(=O)O)cn2C(CO)C(C)C (centres undefined)
1.26: fold change [1, 5]
0.532: z-score [2, 9]
3970: cell count [1, 6]
active: fold change [1, 4] 0.611
6500: cell count [1, 7]
inactive: z-score [2, 8] -0.198

CCc1c2c(nc3ccc(OC(=O)N4CCC(N5CCCCC5)CC4)cc13)-c1cc3c(c(=O)n1C2)COC(=O)[C@@]3(O)CC
active: viability [3, 30] 83.7% | viability [3, 31] 99.6% | viability [3, 32] 88.2% | viability [3, 33] 88.7% | viability [3, 34] 64.4% | viability [3, 35] 62.8% | viability [3, 36] 48.7% | viability [3, 37] 37.8% | viability [3, 38] 35.7% | viability [3, 39] 29.9% | viability [3, 40] 23.9% | viability [3, 41] 13.4%
2060: cell count [1, 6]
1.54: fold change [1, 5]
2030: cell count [1, 7]
-0.798: z-score [2, 9]
inactive: fold change [1, 4] 1.02 | z-score [2, 8] 0.2 | viability [3, 10] 115% | viability [3, 11] 112% | viability [3, 12] 119% | viability [3, 13] 112% | viability [3, 14] 114% | viability [3, 15] 118% | viability [3, 16] 112% | viability [3, 17] 114% | viability [3, 18] 119% | viability [3, 19] 118% | viability [3, 20] 106% | viability [3, 21] 107% | viability [3, 22] 117% | viability [3, 23] 110% | viability [3, 24] 108% | viability [3, 25] 103% | viability [3, 26] 112% | viability [3, 27] 106% | viability [3, 28] 104% | viability [3, 29] 106%
